Experimental data as given in PubChem BioAssay (Tox21).
Records with an inconclusive call do not appear. Active and inactive are the calls of the source. Unless noted, the call rests on the fitted dose curve; in most records, active means well fitted curve in the direction sought with a large enough effect in the repeat runs; inconclusive means weak or mixed curves; inactive means no such curve, though single readings can be large; an effect the other way counts as inactive or inconclusive.

Key:
[1] = qHTS assay to identify small molecule agonists of the vitamin D receptor (VDR) signaling pathway - cell viability counter screen (AID 743224); further: series mostly up to about 63 µM; on the % scale 0 is the no-effect control and ±100 the full control effect; nearly all actives have a fitted effect of over 50% in size
Method in brief: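 Here cell health was gauged by luminescent ATP detection (CellTiter-Glo, 30 min RT) in VDR-bla cells that had been incubated with test compounds for 16 h at 37C and 5% CO2.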

[2] = qHTS assay to identify small molecule antagonists of the vitamin D receptor (VDR) signaling pathway - cell viability counter screen (AID 743225); further: on the % scale 0 is the no-effect control and ±100 the full control effect; nearly all actives have a fitted effect of over 50% in size
Method in brief: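 Compounds were pinned onto VDR-bla HEK 293T cells together with 1-alpha,25-dihydroxyvitamin D3 at 3 nM final. After 16 h at 37C and 5% CO2 plus the reporter readout, cell viability was measured by CellTiter-Glo luminescence (30 min, room temperature).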

[3] = qHTS assay to identify small molecule agonists of the NFkB signaling pathway - cell viability counter screen (AID 1159515; calls by dose curve; further: series mostly up to about 61 µM; on the % scale 0 is the no-effect control and ±100 the full control effect; nearly all actives have a fitted effect of over 55% in size)
Method in brief: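 5 hr compound treatment of NFkB-bla ME-180 cells (2,000/well, seeded overnight beforehand), followed by reporter substrate for 1.5 hr. CellTiter-Glo added afterward; luminescence after 30 min RT.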

[4] = qHTS assay to identify small molecule agonists of the endoplasmic reticulum stress response signaling pathway (AID 1159516; active means well fitted activation curve with a large enough effect in the signal ratio in the repeat runs, not every such curve was filed as active; the % refers to the signal ratio; further: on the % scale 0 is the no-effect control and ±100 the full control effect)
Method in brief: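 Reporter HeLa cells (ESRE-beta-lactamase) underwent 5 hr compound incubation at 37 C and 5% CO2 in quantitative HTS format. Detection followed 2 hr of FRET substrate loading at room temperature.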

[5] = biological target: Nuclear receptor ROR-gamma (Homo sapiens) (UniProt P51449); assay: qHTS assay to identify small molecule antagonists of the retinoid-related orphan receptor gamma (ROR-gamma) signaling pathway (AID 1159521;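 further: CHO cells with doxycycline inducible ROR-gamma driving an RORE luciferase reporter; top concentration of the series differs between compounds; on the % scale 0 is the no-effect control and ±100 the full control effect; nearly all actives have a fitted effect of over 50% in size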)
Method in brief: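 Test compounds were applied to Tet-on RORγ CHO cells 2 h ahead of doxycycline hyclate (1 uM final). Luciferase reporter activity was quantified by luminescence after 16 h at 37 C and 5% CO2.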

[6] = qHTS assay to identify small molecule agonists of the AP-1 signaling pathway - cell viability counter screen (AID 1159525; calls by dose curve; further: nearly all actives have a fitted effect of over 55% in size)
Method in brief: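 ME-180 AP-1-bla, 2500 cells/well, Opti-MEM + 0.5% dialyzed FBS; overnight 37 °C; cpd 15-pt titration, 5 h 37 °C; CellTiter-Glo 30 min RT; luminescence read; normalised to TOAB and DMSO controls.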

[7] = qHTS assay to identify small molecule agonists of the AP-1 signaling pathway (AID 1159526; calls by dose curve; further: on the % scale 0 is the no-effect control and ±100 the full control effect)
[8] = biological target: Retinoic acid receptor RXR-alpha (Homo sapiens) (UniProt P19793); assay: qHTS assay to identify small molecule agonists of the RXR signaling pathway (AID 1159527; calls by dose curve; further: on the % scale 0 is the no-effect control and ±100 the full control effect; nearly all actives have a fitted effect of over 35% in size)
Sequence of Retinoic acid receptor RXR-alpha (Homo sapiens) (P19793 whole entry, looked up): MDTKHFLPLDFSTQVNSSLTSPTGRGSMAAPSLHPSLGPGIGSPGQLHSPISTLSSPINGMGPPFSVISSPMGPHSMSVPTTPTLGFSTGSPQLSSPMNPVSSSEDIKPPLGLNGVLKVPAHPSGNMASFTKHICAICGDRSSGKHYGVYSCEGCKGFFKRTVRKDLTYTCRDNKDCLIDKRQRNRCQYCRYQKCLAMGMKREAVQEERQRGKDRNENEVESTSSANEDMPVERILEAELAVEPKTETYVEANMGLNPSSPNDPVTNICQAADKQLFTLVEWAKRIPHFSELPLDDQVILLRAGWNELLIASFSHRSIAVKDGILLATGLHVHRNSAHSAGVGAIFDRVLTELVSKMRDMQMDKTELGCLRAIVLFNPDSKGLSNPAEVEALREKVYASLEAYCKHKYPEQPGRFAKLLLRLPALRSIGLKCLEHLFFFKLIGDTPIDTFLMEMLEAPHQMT
Method in brief: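 Using 9-cis retinoic acid as the reference agonist, chemicals were tested in HEK 293T cells […] for 16 hr; substrate loading lasted 2 hr at room temperature.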

[9] = qHTS assay to identify small molecule agonists of the RXR signaling pathway - cell viability counter screen (AID 1159529); further: series mostly up to about 77 µM; on the % scale 0 is the no-effect control and ±100 the full control effect; nearly all actives have a fitted effect of over 50% in size
Method in brief: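 Compounds dissolved in DMSO were pinned onto HEK 293T cells carrying a beta-lactamase reporter under RXR-alpha control and incubated 16 hr. Cytotoxicity was then quantified by CellTiter-Glo luminescence.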

[10] = qHTS assay to identify small molecule antagonists of the retinoid acid receptor (RAR) signaling pathway - cell viability counter screen (AID 1159551); further: on the % scale 0 is the no-effect control and ±100 the full control effect; nearly all actives have a fitted effect of over 35% in size
Method in brief: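 Seed C3RL4 cells; next day add compound, then retinol to 1 uM final; incubate 6 h at 37 C; add CellTiter-Glo; read luminescence after 30 min at RT.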

[11] = qHTS assay to identify small molecule agonists of the endoplasmic reticulum stress response signaling pathway - cell viability counter screen (AID 1159517; calls by dose curve)
Method in brief: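 Luminescence readout: CellTiter-Glo, 30 min RT, same wells as the ESRE-bla reporter read. HeLa ESRE-bla, 1,500 cells/well, o/n 37 C; cpd 5 hr 37 C/5% CO2.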

[12] = qHTS assay to identify small molecule antagonists of the retinoid-related orphan receptor gamma (ROR-gamma) signaling pathway - cell viability counter screen (AID 1159520)
Method in brief: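 Tet-on ROR gamma CHO cells (1,000/well) were plated 4 hr, given compounds in DMSO for 2 hr at 37 C, then induced with 1 uM final doxycycline for 16 hr. Viability was read as ATP by CellTiter-Glo luminescence after 30 min.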

[13] = qHTS assay to identify small molecule antagonists of the retinoic acid receptor (RAR) signaling pathway (AID 1159552)
Method in brief: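 Test chemicals and DMSO controls were pin-transferred onto C3RL4 cells a day after seeding; retinol (1 uM final) followed at once. Luminescent reporter output was quantified after 6 hr of co-incubation and 30 min with detection reagent.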

[14] = qHTS assay to identify small molecule agonists of the retinoic acid receptor (RAR) signaling pathway (AID 1159553); further: on the % scale 0 is the no-effect control and ±100 the full control effect
Method in brief: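 Activation of retinol signaling was monitored via a RARE luciferase reporter in C3RL4 cells. After 6 hr compound treatment at 37 C, detection reagent was added for 30 min at room temperature before luminescence reading.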

[15] = qHTS assay to identify small molecule antagonists of the estrogen related receptor (ERR) signaling pathway - cell viability counter screen (AID 1224818);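 further: series mostly up to about 46 µM; viability measured after 17.5 h of compound exposure; on the % scale 0 is the no-effect control and ±100 the full control effect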
Method in brief: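 In the same ERR cell assay, compound-treated wells (17.5 h, 37 C) were multiplexed with a fluorogenic viability reagent, CellTiter-Fluor, read after 30 min to flag cytotoxic substances.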

[16] = qHTS assay to identify small molecule antagonists of the estrogen related receptor signaling pathway with the pleiotropic PPARgamma coactivator (PGC) cell viability counter screen (AID 1224822)
Method in brief: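 Compounds in DMSO, with positive and negative controls, were applied to PGC/ERR cells (2,000/well) and left 17.5 h at 37 C before CellTiter-Fluor detection.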

C[C@@H]1C[C@H]2[C@@H]3C[C@H](F)C4=CC(=O)C(Cl)=C[C@]4(C)[C@@]3(F)[C@@H](O)C[C@]2(C)[C@@]1(O)C(=O)CO
inactive: outcome [1] | outcome [2] | outcome [3] | outcome [4] | Potency [5] | outcome [6] | outcome [7] | Potency [8] | Potency [9] | outcome [10]

CCOc1ccccc1OCC
inactive: outcome [1] | outcome [2] | outcome [3] | outcome [4] | outcome [11] | Potency [5] | outcome [6] | outcome [7] | Potency [8] | Potency [9] | outcome [10]

CC(C)CC(C)(N)C#N (configuration not stated)
inactive: outcome [1] | outcome [2] | outcome [3] | outcome [4] | outcome [12] | Potency [5] | outcome [6] | outcome [7] | Potency [8] | Potency [9] | outcome [10]

COc1cc2c(cc1OC)-c1cc3ccc(OC)c(OC)c3c[n+]1CC2
inactive: outcome [1] | outcome [3] | outcome [4] | outcome [12] | Potency [5] | outcome [6] | outcome [7] | Potency [8] | Potency [9] | outcome [10]

CCCCCCCCCCCCCCCCCCO
inactive: outcome [1] | outcome [2] | outcome [3] | outcome [4] | outcome [12] | Potency [5] | outcome [6] | outcome [7] | Potency [8] | Potency [9] | outcome [10]

O=S(=O)(O)c1cccc2ccccc12
inactive: outcome [1] | outcome [2] | outcome [3] | outcome [4] | outcome [12] | Potency [5] | outcome [6] | outcome [7] | Potency [8] | Potency [9] | outcome [10]

O=[N+]([O-])c1ccc(/C=N\O)o1
inactive: outcome [1] | outcome [2] | outcome [3] | outcome [4] | outcome [11] | Potency [5] | outcome [6] | outcome [7] | Potency [8] | Potency [9] | outcome [10]

CCCCCCCCCCCCCCC(=O)O
inactive: outcome [1] | outcome [2] | outcome [3] | outcome [4] | outcome [12] | Potency [5] | outcome [6] | outcome [7] | Potency [8] | Potency [9] | outcome [10]

CC(N)C12CC3CC(CC(C3)C1)C2 (configuration not stated)
inactive: outcome [1] | outcome [2] | outcome [3] | outcome [4] | Potency [5] | outcome [6] | outcome [7] | Potency [8] | Potency [9] | outcome [10] | Potency [13] | Potency [14]

CC(C)NNC(=O)c1ccncc1
inactive: outcome [1] | outcome [2] | outcome [3] | outcome [4] | outcome [12] | Potency [5] | outcome [6] | outcome [7] | Potency [8] | Potency [9] | outcome [10] | outcome [15] | outcome [16]

COc1c(N2CCNC(C)C2)c(F)cc2c(=O)c(C(=O)O)cn(C3CC3)c12 (configuration not stated)
inactive: outcome [1] | outcome [2] | outcome [3] | outcome [4] | outcome [12] | Potency [5] | outcome [6] | outcome [7] | Potency [8] | Potency [9] | outcome [10] | Potency [14]

Cc1cc(C)c(N=Nc2c(O)c(S(=O)(=O)O)cc3cc(S(=O)(=O)O)ccc23)cc1C
inactive: activity change, negative = cytotoxicity [1] -8.28% [at 5.95 µM] | viability change, negative = cytotoxic [2] 8.22% [at 6.95 µM] | activity, negative = cytotoxic [3] -2.06% [at 6.95 µM] | activation [4] -3.13% [at 6.95 µM] | activity, negative = cytotoxicity [12] -7.94% [at 8.39 µM] | activity change, negative = inhibition [5] -3.58% [at 8.39 µM] | viability change, negative = cytotoxic [6] -9.8% [at 6.97 µM] | activation [7] 6% [at 6.97 µM] | activation [8] 2.6% [at 6.98 µM] | activity change, negative = cytotoxicity [9] -2.64% [at 6.97 µM] | activity change, negative = cytotoxicity [10] 0.446% [at 8.39 µM]

CC(C)C[C@@H](N)C(=O)O
inactive: outcome [1] | outcome [2] | outcome [3] | outcome [4] | activity, negative = cytotoxicity [12] 3.47% [at 19 µM] | activity change, negative = inhibition [5] 6.26% [at 19 µM] | viability change, negative = cytotoxic [6] -0.425% [at 15.8 µM] | activation [7] -5.77% [at 15.8 µM] | activation [8] 4.08% [at 15.8 µM] | activity change, negative = cytotoxicity [9] 4.29% [at 15.8 µM] | activity change, negative = cytotoxicity [10] 3.59% [at 19 µM]

O=C(O)CCCC[P+](c1ccccc1)(c1ccccc1)c1ccccc1
inactive: outcome [1] | outcome [2] | outcome [3] | outcome [4] | outcome [12] | Potency [5] | outcome [7] | Potency [8] | Potency [9] | outcome [10] | Potency [14]

CC[C@H]1OC(=O)[C@H](C)[C@@H](O[C@H]2C[C@@](C)(OC)[C@@H](O)[C@H](C)O2)[C@H](C)[C@@H](O[C@@H]2O[C@H](C)C[C@H](N(C)C)[C@H]2O)[C@](C)(OC)C[C@@H](C)C(=O)[C@H](C)[C@@H](O)[C@]1(C)O
inactive: outcome [1] | outcome [2] | outcome [3] | outcome [4] | outcome [12] | Potency [5] | outcome [6] | outcome [7] | Potency [8] | Potency [9] | outcome [10]

CCCCCCCCCCCCSC
inactive: outcome [1] | outcome [2] | outcome [3] | outcome [4] | outcome [11] | Potency [5] | outcome [6] | outcome [7] | Potency [8] | Potency [9] | outcome [10]

CC(=O)c1ccccc1[N+](=O)[O-]
inactive: outcome [1] | outcome [2] | outcome [3] | outcome [4] | outcome [12] | Potency [5] | outcome [6] | outcome [7] | Potency [8] | Potency [9] | outcome [10] | Potency [14]

CCN(Cc1ccccc1)c1ccccc1
inactive: outcome [1] | outcome [2] | outcome [3] | outcome [4] | outcome [11] | Potency [5] | outcome [6] | outcome [7] | Potency [8] | Potency [9] | outcome [10] | Potency [14]
